Reference: the antibiotic and cytotoxicity screens of Wong et al. (2023)
Out of some 39,000 compounds screened, about 3,300 (8.5%) were called active. What follows is part of a selection rich in actives, with near analogues and random picks from the rest.

system: HepG2; assay: cytotoxicity call (relative viability < 0.9); conditions: 10 µM

Structure (SMILES) | cytotoxicity call
c1ccc(-c2cccs2)nc1 | inactive
Cc1ccc(S(=O)(=O)N(C)C[C@H]2Oc3ccc(NC(=O)NC(C)C)cc3CC(=O)N([C@H](C)CO)C[C@@H]2C)cc1 | inactive
O=C(O)CNC(=O)C(=O)O | active
C[C@@H]1CN([C@@H](C)CO)C(=O)Cc2cc(NS(=O)(=O)c3ccc(F)cc3)ccc2O[C@@H]1CN(C)Cc1ccc(Cl)c(Cl)c1 | active
COc1ccc([C@@H]2CC=CC[C@H](C)Oc3ccccc3C(=O)N(C)[C@@H](Cc3ccccc3)C(=O)N2)c(OC)c1 | inactive
COc1ccc(S(=O)(=O)Nc2ccc3c(c2)C(=O)N([C@H](C)CO)C[C@H](C)[C@@H](CN(C)S(=O)(=O)c2ccc(Cl)cc2)OCCCC[C@@H](C)O3)cc1 | active
C[C@H]1CN([C@@H](C)CO)C(=O)c2cc(NS(=O)(=O)c3cn(C)cn3)ccc2O[C@H]1CN(C)C(=O)Nc1ccc(F)cc1 | inactive
C[C@H](CO)N1C[C@H](C)[C@H](CN(C)C)Oc2ccc(NS(=O)(=O)c3cn(C)cn3)cc2CC1=O | inactive
CN(C)C(=O)C[C@@H]1CC[C@@H](NC(=O)C2CCOCC2)[C@H](CO)O1 | inactive
Cc1cncc2cccc(S(=O)(=O)NCCN(C/C=C/c3ccc(Br)cc3)C/C=C/c3ccc(Br)cc3)c12 | inactive
CC(C)C#Cc1ccc2c(c1)O[C@@H](CN(C)S(=O)(=O)c1cn(C)cn1)[C@H](C)CN([C@H](C)CO)S2(=O)=O | inactive
CN(C)CCC(c1ccc(Cl)cc1)c1ccccn1.O=C(O)C=CC(=O)O (centres undefined) | active
Nc1oncc1-c1ccc(Cl)cc1 | inactive
O=C(CCCN1CCC(O)(c2ccc(Br)cc2)CC1)c1ccc(F)cc1 | active
C[C@@H]1CCCCO[C@@H](CN(C)Cc2ccc(C(=O)O)cc2)[C@H](C)CN([C@H](C)CO)C(=O)c2cc(NC(=O)c3ccccc3)ccc2O1 | inactive
O=c1nc(N2CCc3ccccc3C2)cn[nH]1 | inactive
CO[C@H]1CN(C)C(=O)c2cc(NS(=O)(=O)CC(F)(F)F)ccc2OC[C@H](C)N(C(=O)c2ccc3c(c2)OCO3)C[C@H]1C | inactive
O=C(O)c1cc(=O)c2ccccc2o1 | inactive
O=C(Cn1cc(CN2C(=O)COC[C@H]2c2ccccc2)nn1)N1CCC2(CC1)C(=O)NCN2c1ccccc1 | inactive
Nc1nc(Nc2ccccc2)nc2c1ncn2[C@@H]1O[C@H](CO)[C@@H](O)[C@H]1O | inactive
CCc1ccc(-c2cc3c(=O)n(CC(=O)NCCN4CCOCC4)nc(C)n3n2)cc1 | inactive
C[C@H]1CN([C@@H](C)CO)C(=O)Cc2cc(NC(=O)CCN3CCOCC3)ccc2O[C@H]1CN(C)S(=O)(=O)c1cn(C)cn1 | inactive
C[C@@H]1CN([C@@H](C)CO)C(=O)Cc2cc(NC(=O)Cc3ccccc3)ccc2O[C@H]1CN(C)Cc1ccc(C(F)(F)F)cc1 | inactive
NC(=O)c1ccc[n+](C2OC(COP(=O)([O-])OP(=O)(O)OCC3OC(n4cnc5c(N)ncnc54)C(O)C3O)C(O)C2O)c1 (centres undefined) | inactive
C[C@@H]1CN([C@H](C)CO)C(=O)Cc2cc(NS(=O)(=O)c3cccs3)ccc2O[C@@H]1CN(C)CC1CC1 | inactive
